# DT40 TDP1 no CPT: qHTS for Inhibitors of human tyrosyl-DNA phosphodiesterase 1 (TDP1): qHTS in cells in absence of CPT; DT40 Tdp1-/- hTDP1 cells, no CPT, ATP luminescence, 48 h; Potency, µM (series often up to 46.2 µM), for inactives: at the top dose activity change, negative = growth inhibition, hits mostly inhibitors; 420,000 tested, 15% active; AID 686978, 2013; also: potency is read from the fitted curve at half-maximal effect; nearly all actives have a fitted effect of over 55% in size
#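 DT40 Tdp1-/-;hTDP1 cells, no CPT (DMSO vehicle only), 400 cells/well; compounds pin-transferred; ≥48 hr, 37 °C; CellTiter-Glo 30 min RT dark, luminescence read.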
# HT1080NT lethal: kills 2HG-producing HT-1080-NT fibrosarcoma cells. HT-1080-NT fibrosarcoma viability, CellTiter-Glo ATP luminescence, 48 h. Potency, µM (doses to about 46.1 µM), inactives show at the top dose activity, negative = less viability, actives largely listed as cytotoxic. 360,000 tested, 1.6% active. AID 686970;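 also: NT is the 2HG producing partner of a matched IDH1 knockdown line; potency is read from the fitted curve at half-maximal effect; 0% = DMSO-treated cells and -100% = media-only wells without cells; nearly all actives have a fitted effect of over 55% in size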
#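 Viability by CellTiter-Glo luminescence after 48 h compound exposure at 37C of HT-1080-NT cells (750/well, RPMI, 5% FBS). % activity scaled between DMSO wells and medium-only wells, then curve-fitted and categorized by curve class.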
# HT1080 IDH1KD tx: toxicity to HT-1080 IDH1 knockdown cells (counter line); 360,000 tested, 2% active; Potency, µM (doses to about 46.1 µM), for inactives: top-dose activity, negative = toxicity, usual class: cytotoxic; HT-1080 IDH1 knockdown viability, ATP luminescence, 48 h;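 also: potency is read from the fitted curve at half-maximal effect; 0% = DMSO wells and -100% = cell-free medium wells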
#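 In this qHTS, HT-1080 cells depleted of IDH1 are exposed for 48 h at 37 °C to compound titrations. Toxicity is scored from CellTiter-Glo luminescence, with DMSO as full viability and medium alone as none.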
# IL1B secr inh: inhibitors of inflammasome signaling (IL-1 beta secretion). 360,000 tested, 4.7% active. activity change, % at 57.5 µM. AID 743279. THP-1 LPS/ATP IL-1B secretion, AlphaLISA, 16 h; hits give low values; in the data active = activity change below about -50%; inconclusive = mostly about -30% to -49%
#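 Secreted IL-1B measured by AlphaLISA bead assay after 16 h compound exposure of THP-1 cells; compounds (final up to 57.5 uM) added 1 h before LPS (250 ng/mL) and ATP (1.25 mM) stimulation; lower signal means less secretion.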
# TDP1 cell CPT: DT40-hTDP1 cell growth loss with CPT; chicken DT40 Tdp1-/-;hTDP1 cells + 20 nM CPT, ATP luminescence, 48 h; Potency, µM (top dose mostly 46.2 µM), inactives show top-dose activity change, negative = growth inhibition, hits mostly inhibitors; 420,000 tested, 12% active; AID 686979; also: potency is read from the fitted curve at half-maximal effect; nearly all actives have a fitted effect of over 55% in size
#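 Chicken DT40 Tdp1-/- cells stably complemented with human TDP1 were seeded at 400 cells/well in medium containing 20 nM camptothecin, exposed to pin-transferred compounds, and grown at 37 °C for at least 48 hr. Viability was read as ATP luminescence.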
# 12-LOX inh: inhibitors of human 12S-lipoxygenase ALOX12; 580,000 tested, 1.1% active; AID 1671190; P18054; Potency, µM (series often up to 108 µM), for inactives: at the highest dose activity change, negative = inhibition, actives largely listed as inhibitors; purified 12hLO, xylenol orange hydroperoxide absorbance; also: potency is read from the fitted curve at half-maximal effect
# Target sequence (P18054 whole entry, looked up): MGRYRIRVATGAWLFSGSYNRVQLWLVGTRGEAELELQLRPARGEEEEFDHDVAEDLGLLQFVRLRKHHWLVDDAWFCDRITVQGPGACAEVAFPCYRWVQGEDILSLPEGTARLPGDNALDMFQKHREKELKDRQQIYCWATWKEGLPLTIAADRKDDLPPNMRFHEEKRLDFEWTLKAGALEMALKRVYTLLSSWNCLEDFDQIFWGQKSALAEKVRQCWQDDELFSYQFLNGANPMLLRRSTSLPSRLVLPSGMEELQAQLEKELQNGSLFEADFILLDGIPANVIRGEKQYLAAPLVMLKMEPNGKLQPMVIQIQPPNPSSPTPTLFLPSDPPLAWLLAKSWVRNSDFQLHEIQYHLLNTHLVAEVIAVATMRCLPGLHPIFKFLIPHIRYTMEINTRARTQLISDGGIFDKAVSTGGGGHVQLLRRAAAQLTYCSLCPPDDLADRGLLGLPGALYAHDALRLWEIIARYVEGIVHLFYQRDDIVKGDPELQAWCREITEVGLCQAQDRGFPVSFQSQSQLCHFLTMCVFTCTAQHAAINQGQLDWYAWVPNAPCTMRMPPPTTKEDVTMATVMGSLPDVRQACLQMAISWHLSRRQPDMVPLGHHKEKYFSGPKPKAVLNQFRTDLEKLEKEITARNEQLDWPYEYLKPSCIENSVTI
#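 Hydroperoxide product was detected by ferrous iron/xylenol orange as the 573 to 405 nm absorbance ratio. Arachidonic acid at 40 uM (final) was turned over for 30 min at room temperature by 150 nM human 12hLO, pH 7.0 Hepes buffer, after 15 min compound preincubation.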
# Starred values were filed as active, the others as inactive; i = inactive; ? = inconclusive; · = no result given; [ ] = dose if it differs, or a comment. Many of the other results were omitted from the sample, so hits are more common in it than they were. Unless noted, calls follow the shape of the dose curve; as a rule, active = well fitted curve in the direction sought with a large enough effect; inconclusive = small, poorly fitted or top-dose-only effect, or another doubt; inactive = no such curve, though single readings can be large; an effect the other way counts as inactive or inconclusive. Unless noted, % is scaled to controls: 0 for no effect and ±100 for the full control effect.
SMILES,DT40 TDP1 no CPT,HT1080NT lethal,HT1080 IDH1KD tx,IL1B secr inh,TDP1 cell CPT,12-LOX inh
CCC(=O)c1cccc(-c2ccccc2)c1CC,-16%,-18%,-7%,-69*,5%,-2%
O=C1OC(c2cccs2)=N/C1=C/c1ccc(-c2cccc(C(=O)O)c2)o1,?,8%,4%,26,?,?
Cc1ccc(C2=NOC(=O)/C2=C\c2ccc(C)o2)cc1,23µM*,13%,-1%,-2,13µM*,16µM*
COc1cnc(-c2ccccn2)nc1NC(C)C,0.046µM*,?,?,104,0.13µM*,-9%
CCN(CC)c1cc(C)c2cc(NC(=O)c3ccccc3OC)ccc2n1,16µM*,?,?,·,?,0%
O=C(NC1CC1)C1=C[C@H](c2ccc(Br)cc2)C[C@H](OCc2ccc(CO)cc2)O1,15µM*,-18%,-21%,-26,23µM*,-9%
Cc1ccc(C(=O)N2c3ccccc3OCC2C)cc1 (stereo not drawn),-13%,1%,1%,0,-9%,0%
Cc1ccc(CNC(=O)c2cccc(C3CCCN(C(=O)Nc4ccccc4)C3)c2)o1 (stereo not drawn),·,·,·,·,·,4%
COc1ccccc1N1CCN(C(=S)NC(=O)c2ccc([N+](=O)[O-])cc2)CC1,21µM*,-13%,-26%,-4,21µM*,-10%
CCn1c(O)c(/C=N/N=C2CCCCC2)c2cc(C3=NNC(=O)CC3)ccc21,10µM*,-3%,5%,-4,8.2µM*,14%
Cc1ccc(Cl)cc1NC(=O)Cn1c(=O)n(Cc2ccccc2)c(=O)c2oc3ccccc3c21,?,·,·,·,?,-14%
CCOC(=O)c1c(NC(=O)CC2Nc3ccccc3NC2=O)sc(C)c1C (stereo not drawn),18µM*,-5%,-10%,-5,8.2µM*,66%
C=C1CCN([C@@H](CC(C)C)C(=O)NCc2ccc(OC)cc2)S(=O)(=O)c2ccccc21,23µM*,9%,2%,6,?,-4%
COc1ccc(C(=O)NCC(c2cccs2)S(=O)(=O)c2cccs2)cc1 (stereo not drawn),16µM*,·,·,·,?,-6%
CCC(C)NC(=O)c1ccc2c(c1)N=C(C)c1cc(C)ccc1S2 (stereo not drawn),5.2µM*,·,·,·,3.3µM*,0%
Cc1ccc(NC(=O)c2cnn(-c3ccccc3)c2C)c(C)c1,?,14%,6%,-67*,?,-4%
Cc1ccc(OCc2cc(C(=O)N(C)Cc3ccccn3)no2)cn1,·,·,·,·,·,25%
CC(C)OC(=O)c1c(-c2ccccc2)c(-c2ccccc2)nn(C)c1=O,21µM*,·,·,·,?,1%
CCCCCCCc1ccc(-c2nnc(-c3ccc(Br)cc3)o2)cc1,·,·,·,·,·,11%
O=C(c1ccc(Br)cc1)c1sc(N2CCOCC2)nc1-c1ccccc1,21µM*,-20%,-23%,-4,?,3%
CC(=O)N(C1=C(Cl)C(=O)c2ccccc2C1=O)C1CCCCC1,0.52µM*,4.1µM*,2.9µM*,-97*,0.46µM*,1.8µM*
CCc1cc(=O)n(CC(=O)Nc2ccc(F)cc2)c(-c2ccccc2)n1,·,·,·,·,·,-27%
c1ccc(-c2ccc(CNCC3CCCO3)cc2)cc1 (stereo not drawn),·,·,·,·,·,1%
CN(C)c1ccc(C(=O)NNC(=O)C23CC4CC(CC(C4)C2)C3)cc1,?,1%,-1%,-17,0%,5%
Cc1ccc(-n2c(O)c(C=NC3CCS(=O)(=O)C3)c3ccccc3c2=O)c(C)c1 (stereo not drawn),?,-13%,-6%,·,21µM*,19%
SMILES,DT40 TDP1 no CPT,HT1080NT lethal,HT1080 IDH1KD tx,IL1B secr inh,TDP1 cell CPT,12-LOX inh
O=C(CC(Nc1cccc(Cl)c1Cl)C(=O)O)c1ccccc1 (stereo not drawn),12%,-17%,0%,37,-22%,-5%
CCN(CC)c1ccc(/C=N/N=C(N)N)c(O)c1,0.65µM*,1µM*,1.6µM*,0,0.65µM*,-6%
CCCCN1C(=O)c2[nH]nc(-c3ccccc3O)c2C1c1ccc(C(C)(C)C)cc1 (stereo not drawn),13µM*,·,·,·,21µM*,-8%
O=C1NC(=Nc2cccnc2)S/C1=C/c1ccc(F)cc1,3.3µM*,?,?,13,2.9µM*,45%
Cc1ccc(C(C)C)c(OCCNC(=S)Nc2cccc3ccccc23)c1,13µM*,5.6µM*,7.9µM*,0,14µM*,?
COc1ccc(S(=O)(=O)N2CCc3ccccc32)cc1C(=O)NCc1ccco1,?,-22%,1%,-5,3%,-15%
c1cnn(-c2ccc(-c3nc(C4CCOC4)no3)cc2)c1 (stereo not drawn),·,·,·,·,·,21%
C/C(=N\NC(=O)COc1ccc(C(C)(C)C)cc1)c1ccc(OC(F)F)cc1,?,-9%,-6%,-13,-3%,26%
Cc1ccc2c(c1)S/C(=C/c1ccc[n+](CCO)c1)N2C,1.2µM*,-17%,?,-26,0.65µM*,?
O=C(NCCCN1CCOCC1)c1ccccc1N1C(=O)[C@@H]2Cc3c([nH]c4ccccc34)C(c3ccc(F)cc3)N2C1=O (stereo partly drawn),15µM*,-19%,-17%,-6,9.2µM*,0%
CSc1ccc(CCNC(=O)C2CCN(c3nc4ccccc4nc3C(F)(F)F)CC2)cc1,12µM*,·,·,·,15µM*,?
O=C1CCN(Cc2ccccc2)CCCC(c2nc(-c3cnccn3)no2)CCN1 (stereo not drawn),·,·,·,·,·,82%
c1ccc(-c2nc3c(c(NCC4OCCc5ccccc54)n2)CCNC3)nc1 (stereo not drawn),·,·,·,·,·,128%
CC(C)[Si]1(C(C)C)OCC2OC(n3cnc4c(N)ncnc43)C(N)C2O[Si](C(C)C)(C(C)C)O1 (stereo not drawn),12µM*,-18%,?,?,13µM*,-7%
COc1cccc(/C=C2\SC(=S)N(CCC(=O)N3CCCCC3CCO)C2=O)c1 (stereo not drawn),18µM*,-3%,-22%,?,13µM*,-11%
CCOC(=O)c1cnc2ccccc2c1N1CCC(CO)CC1,·,·,·,·,·,-15%

# Screening data (PubChem BioAssay)
